Test results as given in PubChem BioAssay AID1159580 (chemical genetic matrix, 2015).
Several values for one entry are separate records, joined by “and”; a condition that tells them apart may be missing. Equal entries are not always repeated. Out of some 5,500 compounds screened, about 2,000 (36%) were called active. About 18% were inconclusive and are not listed. Cut-off read from the data, not from the text of the source: active = normalized growth mostly below about 0.91 (no sharp cut-off); inconclusive = no clear call, values can overlap the other calls; inactive = mostly above about 0.92. The list shows a part of the results.

Test: chemical genetic growth profiling, strain panel (AID 1159580);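 note: tested at 20 µM; growth read once vehicle control cultures reached saturation at 30 °C; 1 = growth at the plate median or of vehicle wells; lower values mean less growth of the strain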
Conditions: S. cerevisiae deletion strains, growth OD

Measured: normalized growth

CC1CC[C@]2(NC1)O[C@H]1CC3C4CC[C@H]5C[C@@H](O)CC[C@]5(C)C4CC[C@]3(C)[C@H]1[C@@H]2C (stereo partly specified)
inactive: locus YOL012C, strain htz1 0.203
active: locus YAL021C, strain ccr4, hits give low values 0.173 | locus YAL026C, strain drs2, hits give low values 0.0682 | locus YAL030W, strain snc1, hits give low values 0.0859 | locus YBL061C, strain skt5, hits give low values 0.109 | locus YBR009C, strain hhf1, hits give low values 0.0771 | locus YBR021W, strain FUR4, hits give low values 0.272 | locus YBR023C, strain chs3, hits give low values 0.102 | locus YBR171W, strain sec66, hits give low values 0.159 | locus YBR229C, strain ROT2, hits give low values 0.107 | locus YBR231C, strain swc5, hits give low values 0.167 | locus YBR279W, strain paf1, hits give low values 0.143 | locus YCL011C, strain gbp2, hits give low values 0.0814 | locus YCL016C, strain dcc1, hits give low values 0.103 | locus YCL029C, strain bik1, hits give low values 0.0809 | locus YCL061C, strain MRC1, hits give low values 0.103 | locus YCL069W, strain vba3, hits give low values 0.0775 | locus YCR088W, strain abp1, hits give low values 0.111 | locus YDL005C, strain med2, hits give low values 0.104 | locus YDL035C, strain GPR1, hits give low values 0.0845 | locus YDL040C, strain nat1, hits give low values 0.164 | locus YDL074C, strain BRE1, hits give low values 0.148 | locus YDL101C, strain DUN1, hits give low values 0.0938 | locus YDL185W, strain tfp1, hits give low values 0.0599 | locus YDL192W, strain arf1, hits give low values 0.0839 | locus YDR001C, strain nth1, hits give low values 0.108 | locus YDR069C, strain doa4, hits give low values 0.386 | locus YDR101C, strain arx1, hits give low values 0.104 | locus YDR137W, strain rgp1, hits give low values 0.534 | locus YDR159W, strain sac3, hits give low values 0.11 | locus YDR162C, strain NBP2, hits give low values 0.0587 | locus YDR195W, strain ref2 0.225 | locus YDR297W, strain sur2, hits give low values 0.102 | locus YDR318W, strain mcm21, hits give low values 0.0797 | locus YDR334W, strain swr1, hits give low values 0.0978 | locus YDR335W, strain msn5, hits give low values 0.101 | locus YDR388W, hits give low values 0.0652 | locus YDR392W, strain spt3, hits give low values 0.0848 | locus YDR502C, strain sam2, hits give low values 0.0839 | locus YEL003W, strain gim4, hits give low values 0.0733 | locus YEL037C, strain rad23, hits give low values 0.197 | locus YEL061C, strain CIN8 (second series), hits give low values 0.0698 | locus YER015W, strain faa2, hits give low values 0.118 | locus YER016W, strain bim1, hits give low values 0.102 | locus YER110C, hits give low values 0.135 | locus YER111C, strain swi4, hits give low values 0.0988 | locus YER155C, strain BEM2 (second series), hits give low values 0.113 | locus YER155C, strain BEM2, hits give low values 0.0788 | locus YER167W, strain BCK2, hits give low values 0.0623 | locus YFR010W, strain ubp6, hits give low values 0.375 | locus YGL078C, strain dbp3, hits give low values 0.124 | locus YGL086W, strain mad1, hits give low values 0.073 | locus YGL167C, strain pmr1, hits give low values 0.319 | locus YGL173C, strain kem1, hits give low values 0.442 | locus YGL227W, strain vid30, hits give low values 0.0819 | locus YGL240W, strain doc1, hits give low values 0.257 | locus YGL248W, strain PDE1, hits give low values 0.0587 | locus YGL253W, strain hxk2, hits give low values 0.0659 | locus YGR135W, strain pre9, hits give low values 0.0764 | locus YGR229C, strain SMI1, hits give low values 0.0768 | locus YGR252W, strain gcn5, hits give low values 0.211 | locus YHR013C, strain ard1, hits give low values 0.136 | locus YHR027C, strain rpn1, hits give low values 0.324 | locus YHR030C, strain SLT2, hits give low values 0.142 | locus YHR079C, strain IRE1 (second series), hits give low values 0.0949 | locus YHR079C, strain IRE1, hits give low values 0.54 | locus YHR094C, strain hxt1, hits give low values 0.0761 | locus YHR129C, strain ARP1, hits give low values 0.0658 | locus YHR142W, strain chs7, hits give low values 0.0852 | locus YHR200W, strain rpn10, hits give low values 0.103 | locus YIL066C, strain RNR3, hits give low values 0.0618 | locus YIL073C, strain SPO22, hits give low values 0.125 | locus YIL125W, strain kgd1, hits give low values 0.102 | locus YIR030C, strain dcg1, hits give low values 0.0851 | locus YJL092W, strain hpr5, hits give low values 0.0924 | locus YJL095W, strain BCK1 (second series), hits give low values 0.0627 | locus YJL095W, strain BCK1, hits give low values 0.0635 and 0.17 | locus YJL115W, strain asf1, hits give low values 0.113 | locus YJL129C, strain trk1, hits give low values 0.102 | locus YJL134W, strain LCB3, hits give low values 0.0651 | locus YJL154C, strain vps35, hits give low values 0.156 | locus YJL164C, strain tpk1, hits give low values 0.0795 | locus YJL166W, strain qcr8, hits give low values 0.0744 | locus YJL168C, strain set2, hits give low values 0.0986 | locus YJL187C, strain SWE1 (second series), hits give low values 0.0801 | locus YJR043C, strain POL32, hits give low values 0.0984 | locus YJR066W, strain TOR1, hits give low values 0.471 | locus YKL009W, strain mrt4, hits give low values 0.252 | locus YKL068W, hits give low values 0.135 | locus YKL085W, strain MDH1 (second series), hits give low values 0.0926 | locus YKL085W, strain MDH1, hits give low values 0.0926 | locus YKL160W, strain elf1, hits give low values 0.0907 | locus YKR001C, strain vps1, hits give low values 0.0755 | locus YKR026C, strain gcn3, hits give low values 0.223 | locus YKR091W, strain srl3, hits give low values 0.12 | locus YLL001W, strain dnm1, hits give low values 0.109 | locus YLL026W, hits give low values 0.0788 | locus YLL041C, strain sdh2, hits give low values 0.0915 | locus YLR027C, strain aat2, hits give low values 0.0814 | locus YLR039C, strain RIC1, hits give low values 0.229 | locus YLR058C, strain SHM2, hits give low values 0.0708 | locus YLR102C, strain apc9, hits give low values 0.0841 | locus YLR113W, strain HOG1, hits give low values 0.557 | locus YLR221C, strain rsa3, hits give low values 0.077 | locus YLR258W, strain gsy2, hits give low values 0.0908 | locus YLR262C, strain YPT6 (second series), hits give low values 0.323 | locus YLR268W, strain sec22, hits give low values 0.0945 | locus YLR320W, strain mms22, hits give low values 0.0887 | locus YLR330W, strain CHS5, hits give low values 0.0602 | locus YLR342W, strain FKS1 (second series), hits give low values 0.0855 | locus YLR342W, strain FKS1, hits give low values 0.0932 | locus YLR357W, strain rsc2, hits give low values 0.383 | locus YLR370C, strain arc18, hits give low values 0.0901 | locus YLR371W, strain rom2, hits give low values 0.0788 | locus YLR384C, strain iki3, hits give low values 0.213 | locus YLR418C, strain cdc73, hits give low values 0.141 | locus YML016C, strain PPZ1, hits give low values 0.0661 | locus YML032C, strain rad52, hits give low values 0.105 | locus YML120C, strain ndi1, hits give low values 0.0802 | locus YML124C, strain tub3, hits give low values 0.0853 | locus YMR058W, strain fet3, hits give low values 0.113 | locus YMR078C, strain ctf18, hits give low values 0.0791 | locus YMR125W, strain sto1, hits give low values 0.102 | locus YMR129W, hits give low values 0.0908 | locus YMR205C, strain PFK2, hits give low values 0.124 | locus YMR223W, strain ubp8, hits give low values 0.0843 | locus YMR231W, strain pep5, hits give low values 0.106 | locus YMR263W, strain SAP30, hits give low values 0.0847 | locus YMR307W, strain GAS1, hits give low values 0.145 | locus YNL067W, strain RPL9B, hits give low values 0.0797 | locus YNL071W, strain lat1, hits give low values 0.0674 | locus YNL183C, strain NPR1, hits give low values 0.561 | locus YNL209W, strain ssb2, hits give low values 0.383 | locus YNL233W, strain BNI4, hits give low values 0.0735 | locus YNL248C, strain rpa49, hits give low values 0.101 | locus YNL250W, strain rad50, hits give low values 0.104 | locus YNL271C, strain bni1, hits give low values 0.103 | locus YNL298W, strain CLA4, hits give low values 0.081 | locus YNL307C, strain MCK1, hits give low values 0.0717 | locus YNL322C, strain KRE1 (second series), hits give low values 0.131 | locus YNL322C, strain KRE1, hits give low values 0.0664 | locus YNR049C, strain mso1, hits give low values 0.0984 | locus YNR052C, strain pop2, hits give low values 0.103 | locus YOL006C, strain TOP1, hits give low values 0.15 | locus YOL147C, strain pex11, hits give low values 0.0685 | locus YOR001W, strain rrp6, hits give low values 0.105 | locus YOR061W, strain CKA2, hits give low values 0.117 | locus YOR069W, strain VPS5, hits give low values 0.0792 | locus YOR070C, strain gyp1, hits give low values 0.0794 | locus YOR080W, strain dia2, hits give low values 0.111 | locus YOR083W, strain WHI5, hits give low values 0.198 | locus YOR106W, strain vam3, hits give low values 0.143 | locus YOR136W, strain idh2, hits give low values 0.0918 | locus YOR144C, strain elg1, hits give low values 0.0753 | locus YOR184W, strain ser1, hits give low values 0.0768 | locus YOR231W, strain MKK1, hits give low values 0.573 | locus YOR265W, strain rbl2, hits give low values 0.106 | locus YOR270C, strain vph1, hits give low values 0.111 | locus YOR290C, strain snf2, hits give low values 0.108 | locus YOR316C, strain cot1, hits give low values 0.0772 | locus YPL051W, strain arl3, hits give low values 0.182 | locus YPL078C, strain atp4, hits give low values 0.0844 | locus YPL106C, strain sse1, hits give low values 0.175 | locus YPL240C, strain hsp82, hits give low values 0.084 | locus YPL241C, strain CIN2, hits give low values 0.0689 | locus YPL256C, strain CLN2, hits give low values 0.604 | locus YPR119W, strain clb2, hits give low values 0.0896 | locus YPR141C, strain kar3, hits give low values 0.176 | locus YPR163C, strain tif3, hits give low values 0.0892 | locus YPR167C, strain met16, hits give low values 0.0808 | strain wtn01, hits give low values 0.0731
